PubChem BioAssay (NCATS)
Inconclusive results are not listed. Activity calls are given as the source filed them. Calls come from the whole dose curve; as a rule, active = well fitted activation curve with a large enough effect; inconclusive = small, poorly fitted or top-dose-only effect; inactive = flat fitted curve, though single readings scatter.

target: Cellular tumor antigen p53 (Homo sapiens) (UniProt P04637); experiment: Primary qHTS for small molecule compounds that upregulate eGFP-tagged delta133p53alpha (in C-terminal) cells. (AID 2060324); settings: NCI-H358 delta133p53alpha-eGFP (C-terminal tag), GFP fluorescence imaging, 24 h; series mostly up to 57.5 µM; GFP increase (activation): at the top concentration;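 for GFP increase (activation): 0% = DMSO wells and 100% = 57.5 µM 5-azacytidine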
Sequence (P04637 whole entry, looked up): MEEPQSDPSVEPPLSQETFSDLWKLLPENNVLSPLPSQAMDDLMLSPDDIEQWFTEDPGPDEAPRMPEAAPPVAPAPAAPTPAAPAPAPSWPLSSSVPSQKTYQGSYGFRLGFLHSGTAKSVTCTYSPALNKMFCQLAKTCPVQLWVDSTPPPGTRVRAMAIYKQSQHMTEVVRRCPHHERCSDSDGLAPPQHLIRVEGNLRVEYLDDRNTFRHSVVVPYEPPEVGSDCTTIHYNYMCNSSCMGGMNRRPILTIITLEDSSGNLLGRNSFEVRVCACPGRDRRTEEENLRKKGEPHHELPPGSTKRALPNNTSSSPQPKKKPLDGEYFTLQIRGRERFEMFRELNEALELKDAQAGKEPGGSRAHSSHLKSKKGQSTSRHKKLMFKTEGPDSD
Excerpt: Assay Development and Screening Technology
National Center for Advancing Translational Sciences (NCATS),
National Institute of Health (NIH), Rockville, Maryland
Cellular senescence (CS) is one of the hallmarks of aging and age-related diseases. Senescent cells are characterized by an irreversible growth arrest, an increase in senescence-associated beta-galactosidase (SA-beta-gal) activity and p16INK4a expression, an activation of the DNA damage response pathways, and the emergence of a senescence-associated secretory phenotype (SASP).
Delta133p53alpha, a human/primate-specific p53 protein isoform, delays or inhibits the induction of CS and SASP in various types of human cells, including progeria-derived fibroblasts, primary normal astrocytes, and CD8+ T lymphocytes. Induction of delta133p53alpha with small molecule compounds may provide therapeutic opportunities for inhibition of senescence/SASP-associated pathologies in progeria syndromes, astrocyte-mediated neuroprotection in neurodegenerative diseases, and possibly prevention and treatment of a wider range of senescence- and aging-associated diseases.
Here we report the development and validation of a cell-based quantitative high throughput screening (qHTS) assay in 1,536-well format. This qHTS assay uses the NCI-H358 cell line with doxycycline-inducible expression of enhanced green fluorescent protein (eGFP)-tagged delta133p53alpha, which allows efficient and highly quantitative measurement of the protein levels.
PROTOCOL TABLE (as described by Inglese J, Shamu CE and Guy RK. 2007)
SEQUENCE No. (e.g., 1, 2, 3, etc.); […] (e.g., Cells, Incubation, Reagent, etc.); VALUE; DESCRIPTION.
1; Cells; 4uL; 800 doxycycline treated cells / well in doxycycline-free media, 1536-well black, clear-bottom low base Aurora microplates.
2; Compounds; 23 nL; Kalypsis pin tool (Wako) equipped with 1536-well pin heads, 5-azacytidine positive control.
3; Incubation; 24 hr; 37C, 5% CO2; 95% relative humidity.
4; Aspiration; 1x; BioTek EL406 washer dispenser (Agilent).
5; Fixing; 3.5% paraformaldehyde, BioTek EL406 washer dispenser (Agilent).
6; Washing; 1x PBS; BioTek EL406 washer dispenser (Agilent).
7; Nuclei staining; 1:1000 dilution of Hoechst 33342 (Thermofisher), BioTek EL406 washer dispenser (Agilent).
8; Incubation; 20 min; in the dark at room temperature.
9; Washing; 2x, 1x PBS (ThermoFisher), BioTek EL406 washer dispenser (Agilent).
10; Reagent; 10 uL; 1x PBS per well, sealed with clear adhesive tape.
11; Detection; Fluorescence, Acumen eX3 laser scanning cytometer (STP Labtech), GFP filters […].
NOTES (numbers refer to sequence numbers above).
1. NCI-H358 cells expressing eGFP-tagged delta133p53alpha were grown in T75 culture flasks and treated with doxycycline for 24h, at 10 ng/ml for eGFP-D133p53a cells (N-terminal cell) and 100 ng/ml for D133p53a-eGFP cells (C-terminal cells). Cells were trypsinized, counted using a Counted 3 Automated Cell Counter (Thermo Fisher), and diluted to a concentration of 200,000 cells/ml. A Multidrop Combi Reagent Dispenser (ThermoFisher) was used to dispense 800 cells/well in […] of doxycycline-free media, into 1536-well black/clear bottom low base plates (AuroraMicroplates).
2. After plating cells, 23 nl of compound library, DMSO vehicle control or positive control (5-azacytidine) were transferred by Pin Tool (Wako). The plate map layout was the same for each plate: (column 1) non-doxycycline treated cells + DMSO vehicle control; (column 2) doxycycline treated cells + DMSO vehicle control baseline; (column 3) doxycycline treated cells + positive control 57.5 uM final concentration 5-azacytidine; (column 4) doxycycline treated cells + serial dilution of 5-azacytidine, 16-point 1:2 titration spanning 1.8 nM to […] final concentration; (columns 5-48) doxycycline treated cells + titration of library compounds.
3. Cells were incubated at 37 °C, 5 % CO2, 95% RH with breathable metal lid for 24h.
4-10. […] […]
Potency is the fitted concentration of half-maximal effect.

SMILES	GFP increase (activation)	Potency
CCN(CC)CCOCCOC(=O)C1(c2ccccc2)CCCC1	-24.7% (inactive)	–
CN1C2CCC1CC(OC(=O)C(O)c1ccccc1)C2 (stereo not given)	-8.73% (inactive)	–
OCC1NCC(O)C(O)C1O (stereo not given)	2.51% (inactive)	–
CCCCCCCCCCCCCCC[C@H](O)[C@H](N)CO	14.6% (inactive)	–
O=C1/C(=C/c2ccsc2)CC/C1=C\c1cccs1	2.38% (inactive)	–
O=C(c1ccccc1)c1ccc2n1CCC2C(=O)O (stereo not given)	-4.56% (inactive)	–
OCCN1CCN(CCCN2c3ccccc3Sc3ccc(Cl)cc32)CC1	7.08% (inactive)	–
O=[N+]([O-])c1ccc(CNc2nc(NCc3cccc(C(F)(F)F)c3)nc3nc[nH]c23)cc1	-6.47% (inactive)	–
C=CC[C@H](N)C(=O)O	1.08% (inactive)	–
CNCC(O)c1ccc(O)c(O)c1 (stereo not given)	-8.66% (inactive)	–
COc1ccc(/C=C/C(=O)Nc2ccccc2C(=O)O)cc1OC	-5.99% (inactive)	–
CO[C@H]1O[C@@H]2O[C@]3(C)CC[C@@H]4[C@@H](C)CC[C@H]([C@H]1C)[C@]24OO3	0.916% (inactive)	–
O=C1NC(=O)/C(=C/c2ccc3nccnc3c2)S1	23.3% (inactive)	–
Cc1cccc(C2CN(C)CCc3c2cc(O)c(O)c3Cl)c1 (stereo not given)	-0.697% (inactive)	–
CCCC[C@@]1(C2CCCC2)Cc2cc(OCC(=O)O)c(Cl)c(Cl)c2C1=O	-0.342% (inactive)	–
Nc1c2c(nc3ccccc13)CCCC2	0.254% (inactive)	–
Cn1ccnc1	0.977% (inactive)	–
O[Si](CCCN1CCCCC1)(c1ccc(F)cc1)C1CCCCC1 (stereo not given)	3.86% (inactive)	–
CCC1(O)CC2CN(CCc3c([nH]c4ccccc34)[C@@](C(=O)OC)(c3cc4c(cc3OC)N(C=O)C3[C@]45CCN4CC=C[C@@](CC)([C@@H](OC(C)=O)[C@]3(O)C(=O)OC)[C@H]45)C2)C1 (stereo not given in full)	36.2% (inactive)	–
Clc1ccc(Cn2c(CN3CCCC3)nc3ccccc32)cc1	-10.2% (inactive)	–

SMILES	GFP increase (activation)	Potency
NCCS(=O)O	0.827% (inactive)	–
O=[N+]([O-])c1ccc(-c2nc(-c3ccc(F)cc3)c(-c3ccncc3)[nH]2)cc1	12.8% (inactive)	–
N.N.N.N.N.N.N.N.N.N.N.N.N.N.O.O.[Ru+4].[Ru+5].[Ru+5]	-0.639% (inactive)	–
CC(C)Cn1c(=O)n(C)c(=O)c2[nH]cnc21	-11.3% (inactive)	–
CCCCCCCCCCCCCCCCCC(=O)OC(CC(=O)O)C[N+](C)(C)C (stereo not given)	-8.48% (inactive)	–
CC1=C(C(=O)O)N2C(=O)[C@@H](NC(=O)C(N)c3ccccc3)[C@H]2SC1 (stereo not given in full)	-3.15% (inactive)	–
O=c1onc2n1-c1cc(Br)ccc1OC2	-9% (inactive)	–
Nc1ccc2c3c(cccc13)C(=O)NC2=O	–	30.1 µM (active)
O=C(Nc1ccncc1)c1cc([N+](=O)[O-])ccc1Cl	13.7% (inactive)	–
O=C(N[C@@H](Cc1ccccc1)C(=O)CCl)OCc1ccccc1	–	12 µM (active)
O=c1c(O)c(-c2cc(O)c(O)c(O)c2)oc2cc(O)cc(O)c12	1.27% (inactive)	–
N[C@H](C(=O)O)[C@H]1C[C@@H]1C(=O)O	-2.97% (inactive)	–
CN(C)CCCN1c2ccccc2CCc2ccccc21	-4.62% (inactive)	–
O=C(O)c1cc(=O)cc(C(=O)O)[nH]1	-5.02% (inactive)	–
O=C(O)CC1CCCc2ccccc2C1O (stereo not given)	0.363% (inactive)	–
O=C(O)C1=CCCN(CCON=C(c2ccccc2)c2ccccc2)C1	-10% (inactive)	–
NS(=O)(=O)c1ccc(-n2nc(C(F)(F)F)cc2-c2ccc(Cl)cc2)cc1	-4.42% (inactive)	–
N=C(N)SCCc1cnc[nH]1	-6.55% (inactive)	–
NC(C(=O)N[C@@H]1C(=O)N2C(C(=O)O)=C(Cl)CS[C@H]12)c1ccccc1 (stereo not given in full)	5.23% (inactive)	–
OC[C@H]1O[C@@H](n2cnc3c(NC4CCCCC4)ncnc32)[C@H](O)[C@@H]1O	-14.4% (inactive)	–
